# A number with no mark means an inactive call. Results filed as inconclusive are left out. A call without a number means that no potency is given here. Activity calls are given as the source filed them. Unless noted, calls come from the whole dose curve; as a rule, active = well fitted curve in the direction sought with a large enough effect; inconclusive = small, poorly fitted or top-dose-only effect, or another doubt; inactive = no such curve, though single readings can be large; an effect the other way counts as inactive or inconclusive.
# Columns and labels:
# [1] = target: Peptidyl-prolyl cis-trans isomerase NIMA-interacting 1 (Homo sapiens) (UniProt Q13526); test: qHTS Validation Assay to Find Inhibitors of Pin1 (AID 504536; active = well fitted inhibition curve with a large enough effect in the polarisation, with a control signal flat, not every such curve was filed as active; the % refers to the polarisation)
# Chain of Peptidyl-prolyl cis-trans isomerase NIMA-interacting 1 (Homo sapiens) (Q13526 whole entry, looked up): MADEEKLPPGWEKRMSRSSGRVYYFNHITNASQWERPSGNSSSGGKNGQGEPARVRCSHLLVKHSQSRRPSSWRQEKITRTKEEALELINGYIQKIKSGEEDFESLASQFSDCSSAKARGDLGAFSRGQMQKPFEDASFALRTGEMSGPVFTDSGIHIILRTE
# Method in brief: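 Fluorescence polarization competition: compounds (titration) displace HiFluor-488-labeled Pin1-1b peptide from Pin1 (0.3 uM final) in pH 7.5 HEPES buffer with DTT, 10 min at room temperature; %Activity normalized to no-enzyme wells, curves fitted.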
# [2] = target: Phosphoglycerate kinase, glycosomal (Trypanosoma brucei brucei) (UniProt P07378); test: qHTS Validation Assay to Find Inhibitors of Phosphoglycerate Kinase (AID 504547)
# Chain of Phosphoglycerate kinase, glycosomal (Trypanosoma brucei brucei) (P07378 whole entry, looked up): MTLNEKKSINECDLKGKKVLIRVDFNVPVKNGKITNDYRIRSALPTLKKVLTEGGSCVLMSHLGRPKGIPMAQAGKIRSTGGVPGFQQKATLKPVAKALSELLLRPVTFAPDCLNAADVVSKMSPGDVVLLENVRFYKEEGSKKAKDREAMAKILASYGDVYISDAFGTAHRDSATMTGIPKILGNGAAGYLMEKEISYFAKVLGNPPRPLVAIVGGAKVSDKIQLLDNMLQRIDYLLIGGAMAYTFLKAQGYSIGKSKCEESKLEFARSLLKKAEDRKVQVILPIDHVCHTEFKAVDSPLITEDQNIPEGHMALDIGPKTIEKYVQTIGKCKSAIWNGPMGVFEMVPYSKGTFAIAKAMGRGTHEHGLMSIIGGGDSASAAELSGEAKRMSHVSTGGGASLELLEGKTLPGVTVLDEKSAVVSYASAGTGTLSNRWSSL
# Method in brief: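 Inhibition of the enzyme is judged by a Kinase-Glo Plus luminescent signal following a one-hour incubation at room temperature. Because 1,3-BPG is unstable, it is made in situ by GAPDH at 100nM final; no-PGK wells define the baseline.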
# [3] = target: phosphoglycerate mutase (Leishmania major) (UniProt Q4Q090); test: qHTS Validation Assay to Find Inhibitors of Phosphoglycerate Mutase (AID 504548); details: Potency: inhibition qHTS; note: series mostly up to about 58 µM
# Chain of phosphoglycerate mutase (Leishmania major) (Q4Q090 1-553): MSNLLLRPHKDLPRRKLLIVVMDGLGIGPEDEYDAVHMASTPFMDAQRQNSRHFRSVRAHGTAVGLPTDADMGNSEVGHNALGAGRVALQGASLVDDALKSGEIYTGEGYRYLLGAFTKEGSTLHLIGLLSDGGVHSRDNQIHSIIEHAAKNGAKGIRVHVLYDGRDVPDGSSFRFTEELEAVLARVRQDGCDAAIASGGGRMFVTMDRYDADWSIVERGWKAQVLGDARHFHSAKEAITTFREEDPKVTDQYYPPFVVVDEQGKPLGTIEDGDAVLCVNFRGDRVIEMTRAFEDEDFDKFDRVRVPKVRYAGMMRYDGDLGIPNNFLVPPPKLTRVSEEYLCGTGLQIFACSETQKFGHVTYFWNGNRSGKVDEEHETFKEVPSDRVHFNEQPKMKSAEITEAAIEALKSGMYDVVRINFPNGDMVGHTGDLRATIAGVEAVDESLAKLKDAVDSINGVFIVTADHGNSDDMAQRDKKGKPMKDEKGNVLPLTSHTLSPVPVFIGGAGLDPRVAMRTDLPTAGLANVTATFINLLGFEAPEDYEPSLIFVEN
# Method in brief: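 Lm PGAM 1.25nM final; 100 mM TEA pH 7.6, 5 mM MgCl2, 0.01% Tween-20; 45 min RT; Kinase-GloPlus, 10 min; end-point luminescence. Enzyme-free wells as negative controls.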
# [4] = target: Ubiquitin carboxyl-terminal hydrolase 1 (Homo sapiens) (UniProt O94782); test: Inhibitors of USP1/UAF1: Pilot qHTS (AID 504865); note: nearly all actives have a fitted effect of over 35% in size; note: potency is the fitted concentration of half-maximal effect
# Chain of Ubiquitin carboxyl-terminal hydrolase 1 (Homo sapiens) (O94782 whole entry, looked up): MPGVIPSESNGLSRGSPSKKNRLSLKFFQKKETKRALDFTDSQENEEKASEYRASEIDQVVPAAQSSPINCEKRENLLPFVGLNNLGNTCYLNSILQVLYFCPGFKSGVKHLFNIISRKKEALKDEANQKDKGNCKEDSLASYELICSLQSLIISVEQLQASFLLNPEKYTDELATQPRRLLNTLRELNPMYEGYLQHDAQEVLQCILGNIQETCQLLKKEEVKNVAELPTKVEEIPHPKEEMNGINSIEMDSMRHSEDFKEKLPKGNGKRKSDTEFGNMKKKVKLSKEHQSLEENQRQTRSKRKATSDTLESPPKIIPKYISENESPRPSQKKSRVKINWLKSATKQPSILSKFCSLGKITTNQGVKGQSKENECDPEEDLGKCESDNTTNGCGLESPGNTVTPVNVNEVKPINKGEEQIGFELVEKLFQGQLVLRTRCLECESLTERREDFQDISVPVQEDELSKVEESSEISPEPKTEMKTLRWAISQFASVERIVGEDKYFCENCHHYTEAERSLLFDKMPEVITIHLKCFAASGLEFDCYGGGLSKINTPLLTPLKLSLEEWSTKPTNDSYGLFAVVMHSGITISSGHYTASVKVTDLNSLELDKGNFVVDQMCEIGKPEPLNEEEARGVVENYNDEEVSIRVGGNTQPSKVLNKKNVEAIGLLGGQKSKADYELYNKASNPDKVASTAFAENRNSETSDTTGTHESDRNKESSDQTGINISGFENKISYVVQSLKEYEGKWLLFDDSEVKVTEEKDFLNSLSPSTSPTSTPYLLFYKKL
# Method in brief: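 USP1/UAF1 complex at 1 nM preincubated 15 min at room temperature with compound, then Ub-Rho substrate added at 150 nM final. Fluorescence (480/540 nm) read kinetically in 50 mM HEPES pH 7.8, 0.5 mM EDTA, 1 mM TCEP, 0.1 mg/ml BSA, 0.01% Tween-20.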
# [5] = qHTS for Inhibitors of ATXN expression: Validation of Cytotoxic Assay (AID 588349)
# Method in brief: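 HEK293 cells were dosed with titrated compounds for 72 hr at 37 degrees C. Viability was read by CellTiter Glo luminescence, with intracellular ATP as the marker of cell survival.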
# [6] = qHTS for Inhibitors of ATXN expression: Validation (AID 588378); note: nearly all actives have a fitted effect of over 75% in size; note: potency is the fitted concentration of half-maximal effect
# Method in brief: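 HEK293 cells carrying ATXN2-firefly luciferase reporter, treated with compound 24 h at 37 °C. Viability read first by CellTiter-Fluor (405/525 nm), then reporter expression by Bright-Glo luminescence; controls were a known ATXN2 expression inhibitor and a luciferase inhibitor.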
# [7] = target: DNA dC->dU-editing enzyme APOBEC-3G (Homo sapiens) (UniProt Q9HC16); test: qHTS for inhibitors of Vif-A3G interactions: Validation (AID 588379)
# Chain of DNA dC->dU-editing enzyme APOBEC-3G (Homo sapiens) (Q9HC16 whole entry, looked up): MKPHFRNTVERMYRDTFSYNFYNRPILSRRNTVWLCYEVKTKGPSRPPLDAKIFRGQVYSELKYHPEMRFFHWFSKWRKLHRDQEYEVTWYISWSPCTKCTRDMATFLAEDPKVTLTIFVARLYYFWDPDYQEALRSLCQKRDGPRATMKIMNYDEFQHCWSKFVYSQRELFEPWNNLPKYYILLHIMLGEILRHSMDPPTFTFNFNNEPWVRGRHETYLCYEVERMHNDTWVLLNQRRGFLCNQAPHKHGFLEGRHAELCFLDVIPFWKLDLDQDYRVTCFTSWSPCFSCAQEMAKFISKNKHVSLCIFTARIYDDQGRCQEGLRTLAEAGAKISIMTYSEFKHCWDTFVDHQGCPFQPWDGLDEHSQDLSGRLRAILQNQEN
# Method in brief: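 HeLa cells stably expressing Vif and A3G-eYFP, 700 cells/well, incubated overnight at 37 deg C, then exposed to compound overnight at 37 deg C. Inhibition of Vif-mediated degradation read as increased yellow fluorescence (Ex 488/Em 500-530) by laser-scanning cytometry.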
# [8] = target: Estrogen receptor (Homo sapiens) (UniProt P03372); test: qHTS assay for small molecule antagonists of estrogen receptor alpha signaling (AID 588513; active = well fitted curve in the direction sought with a large enough effect in the signal ratio, with a control signal flat, not every such curve was filed as active; the % refers to the signal ratio)
# Chain of Estrogen receptor (Homo sapiens) (P03372 whole entry, looked up): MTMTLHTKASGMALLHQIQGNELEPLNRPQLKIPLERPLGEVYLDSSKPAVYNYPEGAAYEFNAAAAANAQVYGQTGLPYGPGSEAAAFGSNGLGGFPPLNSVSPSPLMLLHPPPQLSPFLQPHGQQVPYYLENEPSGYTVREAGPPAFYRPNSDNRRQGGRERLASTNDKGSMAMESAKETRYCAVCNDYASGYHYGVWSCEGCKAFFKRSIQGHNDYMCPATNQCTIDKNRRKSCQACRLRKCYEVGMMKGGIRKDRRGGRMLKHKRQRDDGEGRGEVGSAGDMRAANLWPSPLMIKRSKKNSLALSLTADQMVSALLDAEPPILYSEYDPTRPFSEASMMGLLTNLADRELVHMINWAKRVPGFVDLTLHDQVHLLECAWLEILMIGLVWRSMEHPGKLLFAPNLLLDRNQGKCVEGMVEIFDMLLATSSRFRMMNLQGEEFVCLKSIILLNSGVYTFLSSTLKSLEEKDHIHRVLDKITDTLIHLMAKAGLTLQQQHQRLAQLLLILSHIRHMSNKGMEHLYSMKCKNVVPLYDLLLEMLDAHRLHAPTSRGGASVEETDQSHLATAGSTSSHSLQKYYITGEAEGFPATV
# Method in brief: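 ER-alpha-UAS-bla GripTite HEK 293 cells in 2% charcoal/dextran-treated FBS medium; compounds titrated (1:2, duplicate), then stimulated with 0.5 nM 17-beta-estradiol for 18 h at 37C. CCF4 beta-lactamase fluorescence; Hill-fit IC50 and efficacy.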
# [9] = target: Estrogen receptor (Homo sapiens) (UniProt P03372); test: qHTS assay for small molecule agonists of estrogen receptor alpha signaling (AID 588514; calls by dose curve; note: nearly all actives have a fitted effect of over 70% in size)
# Method in brief: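 ER-alpha-UAS-bla GripTite HEK 293 cells in medium with 2% charcoal/dextran-treated FBS were treated with compound titrations at 37 C for 18 hrs; beta-lactamase reporter read by CCF4 fluorescence after 2 hrs at RT.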
# [10] = target: Peroxisome proliferator-activated receptor gamma (Homo sapiens) (UniProt P37231); test: qHTS assay for small molecule agonists of peroxisome proliferator-activated receptor gamma signaling (AID 588536; active = well fitted curve in the direction sought with a large enough effect in the signal ratio, with a control signal flat, not every such curve was filed as active; the % refers to the signal ratio)
# Chain of Peroxisome proliferator-activated receptor gamma (Homo sapiens) (P37231 whole entry, looked up): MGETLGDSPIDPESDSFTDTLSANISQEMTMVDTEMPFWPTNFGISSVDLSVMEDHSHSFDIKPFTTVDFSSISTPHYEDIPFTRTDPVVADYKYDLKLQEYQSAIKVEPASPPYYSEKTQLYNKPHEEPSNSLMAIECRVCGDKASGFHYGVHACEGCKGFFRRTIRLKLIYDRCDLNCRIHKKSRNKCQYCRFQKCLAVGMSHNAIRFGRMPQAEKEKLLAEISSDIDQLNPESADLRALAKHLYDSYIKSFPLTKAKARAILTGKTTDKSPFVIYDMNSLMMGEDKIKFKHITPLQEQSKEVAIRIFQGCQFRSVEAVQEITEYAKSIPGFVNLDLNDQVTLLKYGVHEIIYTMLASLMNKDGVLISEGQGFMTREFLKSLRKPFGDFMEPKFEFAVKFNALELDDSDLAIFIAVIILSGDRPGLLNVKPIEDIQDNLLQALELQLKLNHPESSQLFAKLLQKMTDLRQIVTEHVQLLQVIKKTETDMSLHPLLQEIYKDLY
# Method in brief: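 PPAR-gamma-UAS-bla HEK293 cells in medium with 1% charcoal/dextran-treated FBS were exposed to compounds for 16 h at 37 C. Beta-lactamase activity was read with CCF4 substrate (405 nm excitation, 460/530 nm emission).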
# [11] = target: Peroxisome proliferator-activated receptor gamma (Homo sapiens) (UniProt P37231); test: qHTS assay for small molecule antagonists of peroxisome proliferator-activated receptor gamma signaling (AID 588537; active = well fitted inhibition curve with a large enough effect in the signal ratio, with a control signal flat, not every such curve was filed as active; the % refers to the signal ratio;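 note: reporter cells co-stimulated with 50 nM rosiglitazone agonist during compound treatment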)
# Method in brief: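 Inhibitors of agonist-stimulated UAS-bla reporter activity were sought in HEK293 cells; rosiglitazone (50 nM) defined full signal and DMSO baseline. Curves fitted to Hill model gave IC50 and efficacy.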
# [12] = target: Vitamin D3 receptor (Homo sapiens) (UniProt P11473); test: qHTS assay for small molecule antagonists of vitamin D receptor signaling (AID 588541; calls by dose curve;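 note: receptor activated by calcitriol during compound treatment; series mostly up to about 77 µM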)
# Chain of Vitamin D3 receptor (Homo sapiens) (P11473 whole entry, looked up): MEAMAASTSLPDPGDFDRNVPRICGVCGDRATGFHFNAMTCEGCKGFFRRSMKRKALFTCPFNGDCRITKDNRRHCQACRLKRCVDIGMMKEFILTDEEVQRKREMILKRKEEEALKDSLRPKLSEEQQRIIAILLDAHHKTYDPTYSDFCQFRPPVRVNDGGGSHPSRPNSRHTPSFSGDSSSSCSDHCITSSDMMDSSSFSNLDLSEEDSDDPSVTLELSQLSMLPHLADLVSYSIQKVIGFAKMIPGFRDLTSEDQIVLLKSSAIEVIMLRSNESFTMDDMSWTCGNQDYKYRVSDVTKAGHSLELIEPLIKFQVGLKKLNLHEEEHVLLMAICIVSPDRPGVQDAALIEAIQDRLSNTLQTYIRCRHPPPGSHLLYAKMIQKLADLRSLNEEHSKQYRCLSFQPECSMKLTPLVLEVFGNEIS
# Method in brief: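 Antagonist-mode beta-lactamase reporter assay: HEK293T VDR-UAS-bla cells were exposed to titrated compound alongside 1-alpha,25-dihydroxyvitamin D3 at 3 nM final for 16 h. Values were normalized to the 50 nM agonist control and DMSO basal, with IC50 and efficacy from Hill equation fits.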
# [13] = target: Vitamin D3 receptor (Homo sapiens) (UniProt P11473); test: qHTS assay for small molecule agonists of vitamin D receptor signaling (AID 588543; calls by dose curve)
# Method in brief: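 VDR-UAS-bla HEK293T cells, 2000/well, 2% charcoal-stripped FBS; compound titration 16 h at 37 C; CCF4 beta-lactamase ratio read. Normalized to 50 nM 1-alpha,25-dihydroxyvitamin D3 (100%) and DMSO; Hill fit gives EC50, efficacy.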
# [14] = target: Glucocorticoid receptor (Homo sapiens) (UniProt P04150); test: qHTS assay for small molecule agonists of glucocorticoid receptor signaling (AID 588532; active = well fitted curve in the direction sought with a large enough effect in the signal ratio, with a control signal flat; the % refers to the signal ratio); details: HeLa MMTV-bla, beta-lactamase ratio, agonist, 18 h; hits give high values; percent of dexamethasone control, DMSO zero
# Chain of Glucocorticoid receptor (Homo sapiens) (P04150 whole entry, looked up): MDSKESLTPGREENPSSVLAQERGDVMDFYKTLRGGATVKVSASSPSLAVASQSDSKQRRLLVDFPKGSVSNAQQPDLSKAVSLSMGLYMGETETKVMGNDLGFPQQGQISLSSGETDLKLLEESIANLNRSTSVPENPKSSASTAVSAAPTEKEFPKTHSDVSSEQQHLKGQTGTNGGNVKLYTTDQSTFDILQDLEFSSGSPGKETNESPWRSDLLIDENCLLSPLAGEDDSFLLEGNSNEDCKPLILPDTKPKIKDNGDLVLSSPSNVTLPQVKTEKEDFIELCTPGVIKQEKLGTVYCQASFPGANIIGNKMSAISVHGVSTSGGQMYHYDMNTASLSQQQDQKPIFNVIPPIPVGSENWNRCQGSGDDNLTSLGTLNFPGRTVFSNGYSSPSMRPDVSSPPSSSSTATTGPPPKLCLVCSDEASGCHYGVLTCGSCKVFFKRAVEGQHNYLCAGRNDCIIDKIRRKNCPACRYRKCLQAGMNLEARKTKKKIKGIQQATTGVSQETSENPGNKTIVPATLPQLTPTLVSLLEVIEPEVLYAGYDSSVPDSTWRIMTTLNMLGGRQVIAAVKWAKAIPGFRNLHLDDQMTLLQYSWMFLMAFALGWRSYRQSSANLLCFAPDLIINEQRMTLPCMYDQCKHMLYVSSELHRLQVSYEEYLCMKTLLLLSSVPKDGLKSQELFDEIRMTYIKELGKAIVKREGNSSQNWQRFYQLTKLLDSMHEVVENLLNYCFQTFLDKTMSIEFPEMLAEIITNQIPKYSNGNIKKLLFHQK
# Method in brief: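 Using MMTV-bla HeLa cells in medium with 1% stripped FBS and 25 mM HEPES, compounds were titrated and incubated overnight-length (18 h). Beta-lactamase cleavage of CCF4 was quantified by dual-emission fluorescence.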
# [15] = target: Glucocorticoid receptor (Homo sapiens) (UniProt P04150); test: qHTS assay for small molecule antagonists of glucocorticoid receptor signaling (AID 588533; active = well fitted inhibition curve with a large enough effect in the signal ratio, with a control signal flat, not every such curve was filed as active; the % refers to the signal ratio;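 note: cells stimulated with 2 nM dexamethasone as agonist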)
# Method in brief: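 Antagonist-mode qHTS: compound titrations added to GRE-bla HeLa cells, then dexamethasone 2 nM final; 18 h, 37 C. CCF4 FRET fluorescence normalized to dexamethasone and DMSO; IC50 from Hill fit.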
smiles,measurement,setting,value
COc1cc2c(CCNC(C)=O)c[nH]c2cc1Cl,Potency,[1],inactive
same,Potency,[2],inactive
same,Potency,[3],inactive
same,Potency,[4],inactive
same,Potency,[5],inactive
same,Potency,[6],inactive
same,Potency,[7],inactive
CN1CCC[C@H]1c1cccnc1,Potency,[1],inactive
same,Potency,[2],inactive
same,Potency,[3],inactive
same,Potency,[4],inactive
same,Potency,[5],inactive
same,Potency,[6],inactive
same,Potency,[7],inactive
same,outcome,[8],inactive
same,Potency,[9],inactive
same,outcome,[10],inactive
same,Potency,[11],inactive
same,outcome,[12],inactive
same,outcome,[13],inactive
CCCN(CC1CC1)c1nc(C)nc(Nc2c(Cl)cc(Cl)cc2Cl)c1Cl,Potency,[1],inactive
same,Potency,[2],inactive
same,Potency,[3],inactive
same,Potency,[4],inactive
same,Potency,[5],inactive
same,Potency,[6],inactive
same,Potency,[7],inactive
Nc1nc(Nc2ccccc2)nc2c1ncn2[C@@H]1O[C@H](CO)[C@@H](O)[C@H]1O,Potency,[1],inactive
same,Potency,[2],inactive
same,Potency,[3],inactive
same,Potency,[4],inactive
same,Potency,[5],inactive
same,Potency,[6],inactive
NC(=S)NCCC[C@H](N)C(=O)O,Potency,[1],inactive
same,Potency,[2],inactive
same,Potency,[3],inactive
same,Potency,[4],inactive
same,Potency,[5],inactive
same,Potency,[6],inactive
CN1C2CCC1CC(OC(=O)C(O)c1ccccc1)C2 (stereo unspecified),Potency,[1],inactive
same,Potency,[2],inactive
same,Potency,[3],inactive
same,Potency,[4],inactive
same,Potency,[5],inactive
same,Potency,[6],inactive
O=C(O)CC1CC(c2ccccc2)=NO1 (stereo unspecified),Potency,[1],inactive
same,Potency,[2],inactive
same,Potency,[3],inactive
same,Potency,[4],inactive
same,Potency,[5],inactive
same,Potency,[6],inactive
C[N+]1(C)CCC(OC(=O)C(c2ccccc2)c2ccccc2)CC1,Potency,[1],inactive
same,Potency,[2],inactive
same,Potency,[3],inactive
same,Potency,[4],inactive
same,Potency,[5],inactive
same,Potency,[6],inactive
same,Potency,[7],inactive
COc1cccc(C(=O)NCCN2CCN(c3ccc(Cl)cc3)CC2)c1,Potency,[1],inactive
same,Potency,[2],inactive
same,Potency,[3],inactive
same,Potency,[4],inactive
same,Potency,[5],inactive
same,Potency,[6],inactive
Cc1cc(NC2CCCCC2)nc(-n2nc(C)cc2C)n1,Potency,[1],inactive
same,Potency,[2],inactive
same,Potency,[3],inactive
same,Potency,[4],inactive
same,Potency,[5],inactive
same,Potency,[6],inactive
OC[C@H]1O[C@@H](n2cnc3c(NC4CCCCC4)ncnc32)[C@H](O)[C@@H]1O,Potency,[1],inactive
same,Potency,[2],inactive
same,Potency,[3],inactive
same,Potency,[4],inactive
same,Potency,[5],inactive
same,Potency,[6],inactive
O=C(O)c1cc(=O)c2c(Cl)cc(Cl)cc2[nH]1,Potency,[1],inactive
same,Potency,[2],inactive
same,Potency,[3],inactive
same,Potency,[4],inactive
same,Potency,[5],inactive
same,Potency,[6],inactive
same,Potency,[7],inactive
Cc1cc2c(cc1Cl)N(C(=O)Nc1ccc(Oc3cccnc3C)nc1)CC2,Potency,[1],inactive
same,Potency,[2],inactive
same,Potency,[3],inactive
same,Potency,[4],44.7 µM (active)
same,Potency,[6],17.8 µM (active)
CC12C(=O)OC(=O)C1(C)C1CCC2O1 (stereo unspecified),Potency,[1],inactive
same,Potency,[2],inactive
same,Potency,[3],inactive
same,Potency,[4],inactive
same,Potency,[7],inactive
O=c1[nH]c2cc(C(F)(F)F)ccc2n1-c1cc(C(F)(F)F)ccc1O,Potency,[1],inactive
same,Potency,[2],inactive
same,Potency,[3],inactive
same,Potency,[5],inactive
same,Potency,[6],inactive
COc1ccccc1CNCCCCCCNCCCCCCCCNCCCCCCNCc1ccccc1OC,Potency,[1],inactive
same,Potency,[2],inactive
same,Potency,[3],inactive
same,Potency,[4],inactive
same,Potency,[6],inactive
Nc1ncnc2c1c(I)cn2[C@@H]1C[C@H](N)[C@@H](O)[C@H]1O,Potency,[1],inactive
same,Potency,[2],inactive
same,Potency,[3],inactive
same,Potency,[4],inactive
same,Potency,[6],10 µM (active)
CC(C)(C=O)Cc1cc(C(C)(C)C)c(O)c(C(C)(C)C)c1,Potency,[1],inactive
same,Potency,[2],inactive
same,Potency,[3],inactive
same,Potency,[4],inactive
same,Potency,[7],inactive
CN(C)CCC(c1ccc(Cl)cc1)c1ccccn1 (stereo unspecified),Potency,[1],inactive
same,Potency,[2],inactive
same,Potency,[3],inactive
same,Potency,[4],inactive
same,activation,[14],0.717%
same,Potency,[15],inactive
same,outcome,[10],inactive
O=C(O)CNC(=O)C(CS)Cc1ccccc1 (stereo unspecified),Potency,[1],inactive
same,Potency,[2],inactive
same,Potency,[3],inactive
same,Potency,[5],inactive
same,Potency,[6],inactive
Oc1cc2c(cc1O)CN(C(=S)NCCc1ccc(Cl)cc1)CCC2,Potency,[1],inactive
same,Potency,[2],inactive
same,Potency,[3],inactive
same,Potency,[5],inactive
same,Potency,[6],inactive
same,Potency,[7],inactive
Brc1c(Br)c(Br)c2n[nH]nc2c1Br,Potency,[1],inactive
same,Potency,[2],inactive
same,Potency,[3],inactive
same,Potency,[5],inactive
COc1ccccc1N1CCN(CCN(C(=O)c2ccc(I)cc2)c2ccccn2)CC1,Potency,[1],inactive
same,Potency,[2],inactive
same,Potency,[3],inactive
same,Potency,[4],inactive
same,Potency,[6],inactive
COC(=O)c1c(C)[nH]c(C)c1C(=O)c1ccccc1Cc1ccccc1,Potency,[1],inactive
same,Potency,[2],inactive
same,Potency,[3],inactive
same,Potency,[5],inactive
same,Potency,[6],inactive
same,Potency,[7],inactive
NC(N)=NC(=O)c1nc(Cl)c(N2CCCCCC2)nc1N,Potency,[1],inactive
same,Potency,[2],inactive
same,Potency,[3],inactive
same,Potency,[4],inactive
same,Potency,[6],inactive
NCC1OC(O[C@H]2[C@H](O)[C@@H](OC3C(O)C(N)CC(N)C3OC3OC(CO)C(O)C(O)C3N)O[C@@H]2CO)C(N)C(O)C1O (stereo partly specified),Potency,[1],inactive
same,Potency,[2],inactive
same,Potency,[3],inactive
same,Potency,[5],inactive
same,Potency,[6],inactive
CN1C2CC(OC(=O)[C@H](CO)c3ccccc3)CC1C1OC12 (stereo partly specified),Potency,[1],inactive
same,Potency,[2],inactive
same,Potency,[3],inactive
same,Potency,[5],inactive
same,Potency,[6],inactive
O=C1NC(=O)/C(=C/c2ccc3nccnc3c2)S1,Potency,[1],inactive
same,Potency,[2],inactive
same,Potency,[3],inactive
same,Potency,[5],inactive
same,Potency,[6],inactive
CCCn1c(=O)c2[nH]c(-c3ccc(OCC(=O)NCCN)cc3)nc2n(CCC)c1=O,Potency,[1],inactive
same,Potency,[2],inactive
same,Potency,[3],inactive
same,Potency,[4],inactive
same,Potency,[6],inactive
